PubChem BioAssay AID1053144 (Broad Institute, 2014)
The whole screen tested about 3,400 compounds, of which about 160 (4.7%) were called active.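 The calls were made as follows: active = fitted curve reaches 30% activation at a concentration no higher than the top valid tested dose, luminescence rising; inconclusive = no clear call, values can overlap the other calls; inactive = signal moving opposite to the expected increase, plus the rest.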 Only a sample is shown. Entries with a potency or affinity are not part of this list.

Assay: Wnt/beta-catenin signaling activators, dose response, cell-based, iPS-derived NPC, luciferase, Wnt3a, cherry-pick (AID 1053144);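 also: Wnt3a stimulus is conditioned medium from Wnt3a-transfected mouse L cells at 5% in well; 0% = neutral control wells and 100% = CHIR-99021 positive control wells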
Settings: NPC TCF/LEF luciferase reporter, Wnt3a EC25, 24 h; series mostly up to 26 µM; activation: at the top concentration

activation, inactive:
COc1ccc(-c2nc3c4ccccc4[nH]c(=O)n3n2)cc1 8.52%
O=C(Nc1nccs1)c1sc2cc(Cl)ccc2c1Cl 0.675%
O=C(NCC(=O)N1CCCCC1)c1sc2ccccc2c1Cl 12.8%
C/C(=C\c1ccccc1)C(=O)NCc1ccco1 8.95%
O=C(NN1C(=O)C2C3c4ccccc4C(c4ccccc43)[C@@H]2C1=O)c1ccccc1 (some centres undefined) 1.36%
CN(CC(=O)Nc1ccc(F)cc1)C(=O)COC(=O)c1cccc(N(C)C)c1 9.3%
CCOC(=O)c1cccc(COC(=O)c2cccc(-c3nnc(-c4ccccc4)o3)c2)c1 0.153%
COc1ccc(/C=C2\CCC(C3CCCC3)C2=O)cc1OC (centres undefined) 3.68%
Cc1cc(C)n(-c2nc3ccccc3s2)n1 4.91%
CN(C)c1ccc(-c2ccc3c(=O)c4ccccc4n(C)c3c2)cn1 4.76%
O=C(COn1nnc2ccccc21)NCC1CCCCC1 9.79%
O=C(NNS(=O)(=O)c1ccccc1)C1CCN(S(=O)(=O)c2ccccc2)CC1 1.1%
O=C(c1ccc(F)cc1)c1cc2ccccc2o1 10.6%
O=C(Nc1ccccc1)c1cc2ccccc2o1 11.2%
COc1ccc(/C=C2/CCc3ccccc3C2=O)cc1OC 4.77%
Cc1ccc(/C=C/C(=O)c2nc3ccccc3[nH]2)cc1 21.5%
O=C(/C(=C/c1ccc(Cl)cc1)c1nc2ccccc2[nH]1)c1ccccc1 -5.94%
Nc1c(C(=O)Nc2ccc(Cl)cc2)oc2ccccc12 9.62%
O=C(/C=C/c1ccco1)Nc1ccccc1C(=O)O 13.5%
CCOc1ccc(CCNC(=O)COC(=O)c2cccc(N(C)C)c2)cc1OCC 18.4%
CCc1nnc(NC(=O)/C=C/c2ccco2)s1 10%
CCOc1ccc(CCNC(=O)COc2cc(=O)n(C)c3ccccc23)cc1OCC 17.3%
CC(C)(C)c1ccc(/C=C/C(=O)Nc2cccnc2)cc1 14.5%
Cc1cc(C(=O)COC(=O)c2ccc(O)cc2)c(C)n1CC(F)(F)F 19.3%
C(=C\c1cc(/C=C/c2ccccc2)ncn1)/c1ccccc1 8.61%
COc1ccc(C(=O)/C=C/c2ccccc2C(F)(F)F)cc1 17%
CCCCOC(=O)Nc1ccc(N2CCCCC2)cc1 10.5%
COC(=O)c1ccc(NC(=O)Cc2ccccc2)cc1 7.35%
COc1ccc(/C=C(/NC(=O)c2ccccc2Cl)C(=O)O)cc1 0.835%
O=C(O)Cc1sc(Nc2ccccc2)nc1-c1cccs1 11.4%
Cc1nc(Nc2ccccc2)sc1C(=O)c1ccccc1 7.59%
O=C(Nc1ccc(Cl)cc1)Nc1ccccc1C(=O)NCc1ccco1 21.4%
Cc1ccsc1C(=O)OCc1cc(=O)n2ccsc2n1 15.6%
COC(=O)CNc1c(-c2ccccn2)nc2ccc(Br)cn12 4.47%
COC(=O)c1ccc(NC(=O)c2cccc(OC)c2)cc1 11%
COc1ccc(NC(=O)c2cccc(OS(=O)(=O)N(C)C)c2)cc1 9.03%
O=C(/C=C\c1ccco1)Oc1cccc2cccnc12 -5.59%
C(=N\Nc1nccc(-c2cccnc2)n1)/c1ccccc1 8.07%
CC(C)(C)c1cc(C(=O)NNC(=O)c2ccc(C(F)(F)F)cc2)no1 1.66%
CN(C)c1ccc(/C=C/c2ccncc2)cc1 5.29%
COc1ccc(/C=C/C(=O)c2ccccn2)cc1 14.1%
COc1c(OC(C)=O)ccc(/C=C/c2ccc3cccc(OC)c3n2)c1[N+](=O)[O-] -1.16%
CC(=O)Nc1ccc(-c2ccnc3c2CC(C)(C(=O)NC(C)C)O3)cc1 (centres undefined) 0.429%
Cc1ccc(NC(=O)CSc2nccn2Cc2ccco2)c(C)c1 6.3%
CCC(=O)NCCc1nc2cc(NC(=O)c3ccc(Cl)cc3)ccc2n1C 5.88%
Cn1c(CCNC(=O)c2ccco2)nc2cc(NC(=O)c3ccccc3)ccc21 17.2%
Clc1ccccc1Nc1nc(-c2cccnc2)cs1 9.94%
Nc1ccccc1-n1cccc1 20%
Cc1ccc(S(=O)(=O)N2CCCC(C(=O)Nc3ccc(NC(=O)c4ccccn4)cc3)C2)cc1 (centres undefined) 0.501%
Oc1ccc(-c2csc(Nc3ncccn3)n2)c(O)c1 14.6%
COc1ccc(-c2nc3n(c2C)Cc2ccccc2-3)cc1 12.4%
Clc1ccc(-c2nc3n(n2)Cc2ccccc2-3)cc1 1.17%
Cn1c(-c2ccc(F)c(F)c2)cc2onc(-c3ccccc3)c2c1=O 5.39%
NC(=O)C1CCN(C(=O)c2cc3c(s2)CCCCC3)CC1 2.7%
O=C(Nc1nc(-c2ccc3c(c2)OCCO3)cs1)C1CCCC1 16.9%
O=C(Nc1nc(-c2nc3ccccc3s2)cs1)C1CC1 17%
CC(C)(C)c1ccc(NC(=O)c2ccccc2)c([N+](=O)[O-])c1 3.96%
O=C(Nc1ccc2c(c1)OCO2)Nc1ccccn1 13.8%
Cc1ccc(CNC(=O)c2ccc(Cn3cc(-c4ccc(C)cc4)nc3-c3ccncc3)cc2)cc1 8.59%
Nc1nc(-c2cc(-c3ccccc3)no2)cs1 9.23%
Clc1ccc(-c2cc(-c3ccccc3)on2)cc1 10.5%
COc1cccc(OCC(=O)Nc2ccccc2C(N)=O)c1 8.69%
Cc1ccc(OCC(=O)Nc2ccccc2F)cc1 12.7%
Cc1cc(C)c(C#N)c(N2CCSCC2)n1 2.58%
O=C(Nc1ccccc1F)c1ccc2c(c1)OCO2 12.6%
O=C(Nc1ncccc1O)c1ccc2ccccc2c1 8.12%
O=C(Nc1cccnc1)c1ccc(Oc2ccccc2)cc1 9.21%
NC(=O)c1ccccc1NC(=O)c1ccc2c(c1)OCO2 16.1%
Cc1nc(NC(=O)c2ccc3c(c2)OCCO3)ccc1Br 7.19%
O=C(Nc1ccc(Cl)cc1Cl)c1ccc2c(c1)OCCO2 2.85%
COCCn1c(C)cc(C(=O)CSc2nc3ccccc3c(=O)n2Cc2ccco2)c1C 18.6%
Nc1cc([N+](=O)[O-])ccc1OCc1ccccc1 8.87%
O=C(Nc1cc2c(cc1Br)OCCCO2)c1ccccc1 7.2%
C/C(=C\c1ccccc1)C(=O)NCCc1ccccc1 15.1%
CN(CCO)C(=O)c1ccc(-c2nn(C)c(=O)c3ccccc23)cc1 9.07%
O=C(Nc1cccc(F)c1)Nc1ccc2c(c1)CCC2 6.92%
O=C(Nc1ccc2c(c1)CCC2)c1cccs1 4.74%
O=C(CCNC(=O)c1ccc(Cl)cc1)NC1CCCCCC1 10.6%
CCOc1cc(/C=N/NC(=O)CSc2nnc(C)s2)ccc1OCc1ccccc1Cl -1.65%
O=c1oc(CCO)cc2ccc(-c3ccc4[nH]ccc4c3)cc12 13.7%
O=c1c2ccccc2oc2cc(-c3ccc4cc[nH]c4c3)ccc12 7.52%
CC1CCc2c(sc(/N=C/c3ccco3)c2C(N)=O)C1 (centres undefined) 5.79%
Fc1ccc2cc(-c3ccccc3F)ncc2c1 11.3%
Cc1cc(NC(=O)c2ccc(OCC3CCCO3)cc2)ccc1Br (centres undefined) 11.3%
O=c1c2ccccc2nc2c3ccccc3c(NCc3ccccn3)nn12 6.04%
O=C(CSc1nc2ccccc2c(=O)n1NC(=O)c1ccccc1)c1ccc(Cl)cc1 6.68%
Cn1cccc1C(=O)OCC(=O)Nc1ccc2c(c1)OCCO2 2.19%
Cc1ccccc1Cn1nnc(C(=O)Nc2ccc3c(c2)OCCO3)c1N 18%
Fc1ccccc1-c1nc2ccccc2[nH]1 7.36%
CCOC(=O)c1sc(=NC(=O)c2ccccc2)n(C)c1C 12.3%
CCOC(=O)c1sc(=NC(=O)c2ccc(C)cc2)n(C)c1C 5.95%
NC(=O)c1cc(Cl)ccc1OCC(=O)Nc1ccc2c(c1)OCO2 15.9%
O=C(O)c1ccc(N/N=C/c2cccc3cccnc23)cc1 7.3%
Oc1ccccc1/C=N/Nc1cccc2cccnc12 11%
Cc1ccc(C(=O)Nc2cccc(C(=O)N3CCOCC3)c2)cc1 13.5%
Cn1cccc1C(=O)OCC(=O)N1CCc2ccccc21 13.9%
COC(=O)N=Nc1c(O)[nH]c2ccc(Br)cc12 13%
O=C(N=Nc1c(O)[nH]c2ccc(Br)cc12)c1ccco1 8.44%
O=C1CCN(Cc2ccccc2)C=C1c1ccc2ccccc2c1 9.52%
CC(C)=CC(=O)Nc1ccc(Cl)cc1 11.1%
O=C(NCCc1cccc(Cl)c1)c1ccc2c(c1)OCO2 1.66%
O=C(/C=C/c1ccco1)Nc1cccnc1Cl 14.5%
COc1cccc(NC(=O)/C=C/c2ccco2)c1 15.9%
O=C(/C=C/c1ccco1)Nc1cccnc1 3.46%
Cc1ccc(-n2nc3ccc(NC(=O)/C=C/c4ccco4)cc3n2)cc1 7.6%
COc1cccc(-c2cc(C(=O)N3CCCCCC3)no2)c1 3.16%
COc1ccc(-c2cc3nc4n(c(=O)c3s2)CCCCC4)cc1 3.29%
O=C(COc1ccc(F)cc1Cl)NC1CCCCCC1 6.97%
COc1ccc2c(c1)-c1nc(NC(=O)c3ccco3)sc1CC2 13%
N/C(=N\OC(=O)c1ccco1)c1cccnc1 1.97%
COc1ccc(C(=O)O/N=C(\N)c2ccc(Br)cc2)cc1 14.7%
COc1ccccc1C(=O)O/N=C(\N)c1ccccc1Cl 9.49%
Cc1cccc(C(=O)O/N=C(\N)c2ccc(Cl)cc2)c1 17.3%
N/C(=N\OC(=O)c1ccco1)c1ccccc1 10.3%
COc1ccccc1C(=O)O/N=C(\N)c1ccccn1 7.03%
COc1ccc(-c2cc(-c3ccc(C)cc3)n[nH]2)c(O)c1 3.59%
NS(=O)(=O)c1ccc2nc(NC(=O)Nc3ccccc3F)sc2c1 15.6%
Cc1ccc2[nH]c(-c3cccc(N)c3)cc2c1 10.4%
O=C(/C=C/c1ccc(F)cc1)NCCC1=CCCCC1 5.54%
CC(C)(C)c1ccc(NC(=O)c2ccc(=O)[nH]n2)cc1 6.11%
COc1ccc2cc(-c3ccsc3)ncc2c1 5.78%
CC1(C)CC(=O)C2=C(C1)Nc1ccccc1NC2c1ccc2c(c1)OCO2 (centres undefined) 14.2%
O=C1CC(c2ccco2)CC2=C1C=Nc1ccccc1N2 (centres undefined) -0.043%
O=C(NCCc1cccs1)c1ccc(Cl)c(Cl)c1 10.3%
